Experimental data as given in the supplement of paper PMC12819154, “High-throughput peptide-centric local stability assay extends protein–ligand identification to membrane proteins, tissues and bacteria” (Nature Structural & Molecular Biology, 2025).

Compound: Nc1ncnc2c1ncn2[C@@H]1O[C@H](COP(=O)(O)OP(=O)(O)OP(=O)(O)O)[C@@H](O)[C@H]1O [adenosine 5'-triphosphate]
Assay: log2 fold change of tryptic peptide abundance, ligand vs vehicle (limited proteolysis) (log2 ratio); higher = more trypsin-susceptible (destabilized)
Settings: ligand concentration: 5 mM; sample: E. coli desalted lysate; replicate design: treated before aliquoting
Experimental: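 HT-PELSA: desalted E. coli K-12 BW25113 lysate (with 12 mM MgCl2) incubated with 5 mM ATP (pH 7) or water for 30 min at 25 C, then a 4 min trypsin pulse at 22 C. Peptides were quantified by DIA-MS (4 replicates). Value is the peptide log2 fold change (treated/control); negative = stabilized. Scale: negative = ligand-stabilized region.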
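Further: lysate desalted by size exclusion to strip endogenous ATP, peptide intensities built from DIA-NN precursor signals, and peptides missing any value discarded before comparison.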

| Target | log2 fold change |
| --- | --- |
| UniProt P37745 (peptide sequence: WVGVLLSADNK, peptide start residue: 98) | -0.542 |
| UniProt P39400 (peptide sequence: VLGHEICGEIVGLGK, peptide start residue: 59) | -1.26 |
| UniProt P76550 (peptide sequence: PISNGAFYR, peptide start residue: 210) | -0.83 |
| UniProt P0AAB8 (peptide sequence: EQCDLLVCGHHHSFINR, peptide start residue: 102) | -0.697 |
| UniProt P15034 (peptide sequence: QNLTAPATMIDWRPVVHEMR, peptide start residue: 155) | -0.448 |
| UniProt P21345 (peptide sequence: EVLGKFDKTADQ, peptide start residue: 426) | -1.41 |
| UniProt P31802 (peptide sequence: GMSGLDTLNALRR, peptide start residue: 64) | 0.209 |
| UniProt P75838 (peptide sequence: GICGLPFTR, peptide start residue: 152) | -2.31 |
| UniProt P0ABM9 (peptide sequence: DEAQEQQFR, peptide start residue: 27) | 0.867 |
| UniProt P78067 (peptide sequence: WGHAGSDSTHMEDFHNPDGTMR, peptide start residue: 340) | -0.858 |
| UniProt P00805 (peptide sequence: SVFDTLATAAK, peptide start residue: 274) | 0.366 |
| UniProt P38097 (peptide sequence: VTVYEPQQAAAHSER, peptide start residue: 840) | -1.32 |
| UniProt P37689 (peptide sequence: LVAAIKSGK, peptide start residue: 383) | -2.15 |
| UniProt P15373 (peptide sequence: SHAVLTTESK, peptide start residue: 7) | -0.194 |
| UniProt P10121 (peptide sequence: KRGFFSWLGFGQK, peptide start residue: 6) | 0.814 |
| UniProt P77804 (peptide sequence: LEGYQEDQAKK, peptide start residue: 423) | 0.387 |
| UniProt P14081 (peptide sequence: EHLLQLPER, peptide start residue: 159) | -1.29 |
| UniProt P32131 (peptide sequence: QQHKADQYLDALEQEIVHR, peptide start residue: 78) | 1.02 |
| UniProt P09373 (peptide sequence: ALIPFGGIK, peptide start residue: 109) | -0.384 |
| UniProt P36929 (peptide sequence: VYDNLKR, peptide start residue: 286) | -1.2 |

| Target | log2 fold change |
| --- | --- |
| UniProt P00887 (peptide sequence: YPVTPGVATHVTDSRR, peptide start residue: 25) | -0.488 |
| UniProt P04949 (peptide sequence: NQSALSSSIER, peptide start residue: 21) | 0.651 |
| UniProt P0AEC3 (peptide sequence: FTQQGQVTVR, peptide start residue: 413) | -2.53 |
| UniProt P30011 (peptide sequence: VRHYVELLEGTNTQLLDTR, peptide start residue: 135) | 0.868 |
| UniProt P15047 (peptide sequence: IGMSAYGASK, peptide start residue: 139) | -1.47 |
| UniProt P15640 (peptide sequence: TSEWDER, peptide start residue: 323) | -1.28 |
| UniProt P03024 (peptide sequence: HSVSTPSLEASHHATSD, peptide start residue: 327) | 0.482 |
| UniProt P24188 (peptide sequence: NHYEYEVGHFENALEIPADTFR, peptide start residue: 157) | 0.32 |
| UniProt P03835 (peptide sequence: DLASMGQLVK, peptide start residue: 402) | -1.3 |
| UniProt P37749 (peptide sequence: YMSQDKIK, peptide start residue: 132) | -0.295 |
| UniProt P33599 (peptide sequence: QDLEMEALTFKPEEWGMKR, peptide start residue: 186) | -1.6 |
| UniProt P25666 (peptide sequence: MHLFTIKK, peptide start residue: 171) | -0.804 |
| UniProt P15977 (peptide sequence: RKLSATLESMFADDGVNK, peptide start residue: 661) | -0.78 |
| UniProt P09832 (peptide sequence: HVTCAYR, peptide start residue: 313) | 0.367 |
| UniProt P13000 (peptide sequence: TAGYKPVASGSEK, peptide start residue: 34) | -1.41 |
| UniProt P0ACN7 (peptide sequence: LMDCELIIR, peptide start residue: 326) | 1.5 |
| UniProt P00968 (peptide sequence: AQLGSNSTMKKHGR, peptide start residue: 931) | 0.849 |
| UniProt P27431 (peptide sequence: EMMLELINQPEHFK, peptide start residue: 252) | 0.714 |
| UniProt P27833 (peptide sequence: LCGDGGFTR, peptide start residue: 26) | -0.494 |
